Most compounds without a hit are left out; they make up all but 4.3% or so of the library.
NadD inh = inhibitors of S. aureus NadD, primary screen, biochemical, colorimetric, uHTS. AID 602399, 2012. purified NadD enzyme, colorimetric absorbance read-out. 360,000 compounds, 0.78% hits. inhibition, % at 20 µM; in the data active = inhibition above about 26%
NR3A LBD binder = binders of NR3A ligand-binding domain, primary screen, biophysical, differential scanning fluorimetry, uHTS. Tm shift relative to glycine control, % at 25 µM. Glutamate receptor ionotropic, NMDA 3A (GRIN3A) ligand-binding domain. NR3A LBD differential scanning fluorimetry, Tm shift; 0% = protein alone, 100% = glycine-bound protein. 340,000 compounds, 2.5% hits;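 active = melting temperature shift of at least 10% of the positive control shift, at one fixed dose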
FAS-TE inh = FAS thioesterase domain inhibitors, primary screen, biochemical, fluorescence intensity, uHTS; 360,000 compounds, 0.67% hits; inhibition, % at 15 µM; recombinant FAS-TE, OMFH fluorogenic substrate, fluorescence endpoint; Fatty acid synthase (Homo sapiens), P49327;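 active = compounds whose normalised, plate-corrected inhibition of enzyme fluorescence in the single-dose primary screen is 50% or more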;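 note: 0% = DMSO with enzyme and 100% = substrate without enzyme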
rCAG RNA binder = binders of r(CAG) RNA repeats, primary screen, biochemical, fluorescence; r(CAG) RNA repeat, TO-PRO-1 dye displacement fluorescence; inhibition, % at 3 µM; 370,000 compounds, 1.3% hits;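 active = inhibition above the plate cutoff, the mean of all test compounds on that plate plus 3 SD, cut at about 35% in these data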;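 note: 0% = DMSO alone and 100% = 100 µM mitoxantrone as full dye displacement; higher means more dye released from RNA so lower well fluorescence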
NadD conf = inhibitors of S. aureus NadD, confirmation, biochemical, colorimetric, single concentration; AID 624309, 2012; shares compounds with NadD inh; inhibition, % at 20 µM; purified S. aureus NadD, colorimetric enzyme assay; 2,000 compounds, 13% hits; in the data active = inhibition mostly above about 42%, no sharp cut-off; inactive = mostly below about 42%
rCAG binder conf = small molecules binding CAG repeat RNA – biochemical, fluorescence, confirmation | shares compounds with rCAG RNA binder | r(CAG) RNA repeat, TO-PRO-1 dye displacement fluorescence | inhibition, % at 3 µM | 4,300 compounds, 70% hits | AID 652065, 2013;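 active = inhibition above a per-plate cutoff, the mean inhibition of sample wells plus 3 SD, cut at about 35% in these data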;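 note: loss of TO-PRO-1 fluorescence as compound displaces dye from 1x1 AA loop RNA; 0% = DMSO only wells and 100% = 100 µM mitoxantrone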
DNA CAG counter = displacement of TO-PRO-1 from CAG DNA duplex, counter-screen for rCAG RNA repeat binder project, biochemical, fluorescence, TO-PRO-1 dye, d(CAG) DNA oligo. 4,300 compounds, 94% hits. inhibition, % at 3 µM. shares compounds with rCAG RNA binder. AID 652068, 2013. d(CAG) DNA oligo TO-PRO-1 dye displacement;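 active = inhibition above its plate's cutoff, the mean test-well inhibition plus 3 SD, cut at about 4.8% in these data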;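 note: 0% = DNA dye mix with DMSO and 100% = 100 µM mitoxantrone; hits displace the dye from DNA and so lower well fluorescence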
Active calls of the source: *; . = no result given.

SMILES | NadD inh | NR3A LBD binder | FAS-TE inh | rCAG RNA binder | NadD conf | rCAG binder conf | DNA CAG counter
O=S(=O)(Nc1nccs1)c1ccc(Nc2nnc(-c3ccccc3)c3ccccc23)cc1 | 64* | -4 | 0 | 54* | 62* | 65* | 27*
COC(=O)[C@]12C[C@H](CC(=O)NCc3cccs3)C(=O)N(CCc3ccc(OC)c(OC)c3)C1=C[C@H](C(C)(C)C)O[C@@H]2C | . | . | . | 1 | . | . | .
Cc1ccc(-c2cccc3[nH]cc(C)c23)s1 | . | . | . | 3 | . | . | .
CC(C)(C)OC(=O)NCc1ccccc1/C=C/S(=O)(=O)NCc1ccccc1 | . | . | . | 0 | . | . | .
NC(=O)N=Nc1c(O)[nH]c2ccc([N+](=O)[O-])cc12 | 0 | -1 | 4 | 2 | . | . | .
O=C1c2ccccc2NC(c2ccc(-c3ccccc3F)o2)N1O (configuration not stated) | 3 | -2 | 5 | 6 | . | . | .
CC1CCc2c(sc(Nc3nc4c(F)cccc4s3)c2C(N)=O)C1 (configuration not stated) | 36* | 12* | 9 | 42* | 8 | 26 | 14*
Cc1ccc2nc(SCC(=O)Nc3ccc(C(N)=O)cc3)[nH]c2c1 | 4 | -2 | -4 | 4 | . | . | .
CS(=O)(=O)c1ccc(C(=O)Nc2nc(-c3ccco3)c(-c3ccco3)s2)cc1 | 29* | 19* | 9 | 88* | 7 | 34 | 16*
COc1ccccc1N1CSC2=C(C#N)C(c3ccc(SC)cc3)CC(=O)N2C1 (configuration not stated) | 35* | -20 | 6 | 40* | 39 | 47* | 19*
Cc1cccc2sc(NNC(=O)c3cc(=O)c4ccccc4o3)nc12 | 45* | -2 | 8 | 54* | 60* | 78* | 35*
Cc1cccc2sc(NNC(=O)c3ccc(S(=O)(=O)N4CC(C)CC(C)C4)cc3)nc12 (configuration not stated) | 58* | 5 | 40 | 66* | 54* | 63* | 30*
CN(c1ccccc1)c1ccc(/C=C(/CCC(=O)O)c2nc3ccccc3s2)cc1[N+](=O)[O-] | 43* | 0 | 1 | 77* | 38 | 82* | 43*
c1ccc(-c2csc(Nc3ccccn3)n2)cc1 | -8 | -4 | 26 | 8 | . | . | .
Cc1ccc2nc(-c3ccc(SCC(=O)O)nc3)[nH]c2c1 | 1 | 1 | -12 | 14 | . | . | .
CS(=O)(=O)c1ccc2nc(NC(=O)c3ccccc3)sc2c1 | -3 | 3 | -4 | 3 | . | . | .
COC(=O)c1cc2c(c3c4cc(F)ccc4n(S(=O)(=O)c4ccc(C)cc4)c13)C(=O)N(c1ccc(OC)cc1)C2 | . | . | . | 15 | . | . | .
CC(Nc1nc(Nc2ccc(F)cc2)nc(SCC(N)=O)n1)c1ccccc1 (configuration not stated) | 2 | -17 | 8 | -1 | . | . | .
Cc1onc(-c2ccccc2)c1C(=O)Nc1ccc(S(=O)(=O)Nc2nccs2)cc1 | -3 | -5 | -4 | 33 | . | . | .
O=C(Nc1ccc(Cl)cc1)C1CCCN1S(=O)(=O)c1cccnc1 (configuration not stated) | . | . | . | 4 | . | . | .
Cc1ccc(S(=O)(=O)NN2C(=O)/C(=C/c3cccs3)SC2=S)cc1 | 5 | -3 | 1 | 63* | . | 55* | 22*
Cc1cccc(NCc2ccc(O)c3ncccc23)c1 | 37* | -9 | -2 | 4 | 27 | . | .
O=S(=O)(O)c1cc(O)c2ccc(Nc3ccccc3)cc2c1 | 33* | -6 | 5 | 65* | 66* | . | .
CC(Nc1nc(=S)nc(Nc2ccc(F)cc2)[nH]1)c1ccccc1 (configuration not stated) | 31* | 2 | 8 | 68* | 37 | 10 | 12*
Cc1cccc(Nc2nnc(SC/C(O)=C(\C#N)c3nc4ccccc4[nH]3)s2)c1C | 45* | 8 | 0 | 26 | 41 | . | .
SMILES | NadD inh | NR3A LBD binder | FAS-TE inh | rCAG RNA binder | NadD conf | rCAG binder conf | DNA CAG counter
Cc1cc[n+](CC(=O)c2ccc(NC(=O)c3ccccc3)cc2)c2ccccc12 | 37* | -1 | -10 | 15 | -16 | . | .
O=C(Nc1ccncc1)c1ccc(S(=O)(=O)Nc2ccccc2)cc1 | -4 | -1 | -2 | 3 | . | . | .
CCc1ccc(-c2n[nH]nc2C2=CC(=O)C[C@H](c3ccc(F)cc3)C2)cc1 | 13 | . | -98 | 37* | . | 42* | 11*
Cc1cccc(Cn2cc(CN3CC(N(C)CCOC(=O)c4cc(C)cc(C)c4)CS3(=O)=O)nn2)c1 (configuration not stated) | . | . | . | 2 | . | . | .
COc1ccc(/C=N/NC(=O)c2nn(-c3ccc(Cl)cc3)c(=O)c3c(N)scc23)cc1 | 55* | -3 | 2 | 42* | 43 | 27 | 18*
COC(=O)C1CCN(C(=O)c2cc(-c3ccco3)nc3ccccc23)CC1 | 32* | -1 | -1 | 41* | 56* | 28 | 15*
Cn1c(CC(=O)NC(C)(C)CO)c(Sc2ccccc2)c2ccccc21 | -4 | 1 | 10 | -5 | . | . | .
CC(C)(O)CC[C@@H](O)[C@](C)(O)[C@H]1CC[C@@]2(O)C3=CC(=O)[C@@H]4C[C@@H](O)[C@@H](O)C[C@]4(C)[C@H]3CC[C@]12C | 4 | 4 | -2 | 0 | . | . | .
COc1ccc(CCN(Cc2cccs2)S(=O)(=O)c2ccc(C)s2)cc1OC | . | . | . | 6 | . | . | .
O=C(NCCN1C(=O)S/C(=C\c2ccc(Cl)c(Cl)c2)C1=O)c1ccc2c(c1)C(=O)N(Cc1ccncc1)C2=O | 28* | -4 | 3 | 5 | -4 | . | .
CCc1ccc(NC(=O)C(C)OC(=O)c2ccc(NS(=O)(=O)c3ccc(C)c([N+](=O)[O-])c3)cc2)cc1 (configuration not stated) | 45* | 13* | 35 | 85* | 46* | 82* | 48*
COc1ccc(N2CCN(CCCNC(=O)COc3ccc(C)cc3)CC2)cc1 | . | . | . | -2 | . | . | .
O=[N+]([O-])c1ccc(C=NNC(=S)NN=Cc2ccc([N+](=O)[O-])cc2)cc1 | 35* | 5 | 13 | 11 | 5 | . | .

Assay outcomes: PubChem BioAssay, several laboratories
